Reference: paper PMC5540273 (PLoS ONE, 2017)

Test system: T1, IKK-epsilon
T1 construct: gene IKBKE
Conditions: concentration: 1 μM,replicates: in singlicate; n = 1
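Note: KINOMEscan kinase panel screen.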

Compound	%Inh [%]
Cn1ccc2ncnc(Oc3ccc(NC(=O)Nc4cnn(C(C)(C)C)c4)c(Cl)c3)c21	10
COc1cc2ncn(-c3cc(OCC4CCCCC4)c(C(N)=O)s3)c2cc1OC [GSK204559]	0
COc1cccc(CNC(=O)NC2CCN(c3ccnc(Nc4cc(OC)c(OC)c(OC)c4)n3)C2)c1 (centres unmarked) [GSK1379765]	36
Cn1ccc2ncnc(Oc3ccc(NC(=O)Nc4cccc(C(F)(F)F)c4)c(F)c3)c21	0
CNC(=O)c1ccccc1Nc1nc(Nc2cccc(CS(C)(=O)=O)c2)ncc1C.O=CO [GSK1520489]	73
C[C@@H](Oc1cc(-n2cnc3cc(-c4cnn(C)c4)ccc32)sc1C(N)=O)c1ccccc1Cl [GSK580432]	4
COc1cc(Nc2nccc(N3CCC(NC(=O)c4cccc(C#N)c4)C3)n2)cc(OC)c1OC (centres unmarked) [GSK1379751]	5
Cc1ccn2nc(-c3ccc(F)cc3)c(-c3ccncc3)c2c1.Cl [GW457859]	16
CN1CCN(CCNc2nc3cc(Oc4ccc(NC(=O)Nc5cc(C(F)(F)F)ccc5F)cc4)ccc3[nH]2)CC1.Cl.Cl [GW768504]	14
NC(=O)c1ccc(-c2cc3ncnc(SCC(=O)O)c3s2)cc1	0
CC(=O)c1c(-c2ccncc2)[nH]c(-c2ccncc2)c1C [GW493036]	2
O=C(Nc1cccc(C(F)(F)F)c1)c1cccc(Oc2ccc3nccn3n2)c1	0
CC(=O)Nc1nc2cnc(Nc3cc(NC(=O)c4cccc(CC(C)(C)C#N)c4)ccc3C)nc2s1	28
COc1ccc(Nc2nccc(N3CCC(NC(=O)c4cccc(C#N)c4)C3)n2)cc1 (centres unmarked) [GSK1379730]	0
Cl.c1ccc(Oc2ccc(Nc3ccnc4cc(-c5ccc(CN6CCNCC6)o5)ccc34)cc2)nc1 [GW567142]	42
O=C(Nc1ccc(Oc2ccc3nc(NC(=O)C4CC4)cn3n2)c(F)c1)c1cccn(-c2ccccc2)c1=O	0
Cl.Cl.NC[C@H](CC1CCCCC1)NC(=O)c1ccc(-c2ccnc3[nH]ccc23)s1 [GSK1581428]	31
COC(=O)Nc1nc2cc(Oc3ccc(NC(=O)Nc4cc(C(F)(F)F)ccc4Cl)cc3)ccc2[nH]1.Cl [GW697465]	0
CC(C(=O)NC1CCN(c2ccnc(Nc3ccc(F)cc3)n2)C1)c1ccc(Cl)cc1 (centres unmarked) [GSK1379713]	0

Compound	%Inh [%]
O=C(NCC1CC1)c1ccc(-c2cc(C(=O)NC3CC3)ccc2F)cc1 [GW810445]	0
CCN1CCN(CCCC(=O)Nc2n[nH]c3nc(-c4ccc(O)cc4)c(Br)cc23)CC1 [SB-731579]	0
Cc1nnc(-c2ccc3occ(-c4ccc(S(C)=O)cc4)c3n2)o1 (centres unmarked)	0
CC(C)S(=O)(=O)N1CCN(Cc2ccc3c(c2)nc(NC(=O)c2ccsc2)n3C[C@H](O)c2ccccc2)CC1 [GW635815]	52
Cn1ccc2ncnc(Oc3ccc(NC(=O)Nc4cccc(C(F)(F)F)c4)c(Cl)c3)c21	6
Cn1ccc2ncnc(Oc3ccc(NC(=O)Nc4ccnc(C(F)(F)F)c4)c(Cl)c3)c21	0
Cc1cccc2c(-c3ccncc3)c(-c3ccc(F)cc3)nn12.Cl [GW461487]	21
Cc1ccc2c(-c3ccnc(Nc4ccc(C(F)(F)F)cc4)n3)cnn2n1 [GW819776]	0
Cc1n[nH]c2cc(Nc3ccnc(Nc4cccc(CN5CCOCC5)c4)n3)ccc12 [GW682569]	38
CCn1c(-c2nonc2N)nc2cncc(Br)c21 [SB-738004]	26
CN1CCN(CCCNc2nccc(-c3c(-c4ccc(F)cc4)nn4cc(C(N)=O)ccc34)n2)CC1 [GW622475]	39
Nc1nccc(-c2ccc3c(N)n[nH]c3c2)n1 [GSK1034945]	18
Cc1ccc(C(=O)Nc2ccc(Oc3ccc4nc(NC(=O)C5CC5)cn4c3)c(F)c2)c(=O)n1-c1ccccc1	0
Cn1ccc2ncnc(Oc3ccc(NC(=O)Nc4cncc(C(F)(F)F)c4)c(Cl)c3)c21	0
NC(=O)Nc1sc(-c2ccc(F)cc2)cc1C(N)=O [GW789449]	0
Cn1ccc2ncnc(Oc3ccc(NC(=O)Nc4cc(C(C)(C)C)on4)c(Cl)c3)c21	0
COC(=O)c1cccc(NC(=O)NC2CCN(c3ccnc(Nc4cc(OC)c(OC)c(OC)c4)n3)C2)c1 (centres unmarked) [GSK1379767]	40
O=C(Nc1ccccc1)c1cccc(Oc2ccc3nccn3n2)c1	91.5

Test system: INSRR
Conditions: concentration: 1 μM,replicates: in singlicate; n = 1

Compound	%Inh [%]
Cn1ccc2ncnc(Oc3ccc(NC(=O)Nc4cnn(C(C)(C)C)c4)c(Cl)c3)c21	3
COc1cc2ncn(-c3cc(OCC4CCCCC4)c(C(N)=O)s3)c2cc1OC [GSK204559]	0
COc1cccc(CNC(=O)NC2CCN(c3ccnc(Nc4cc(OC)c(OC)c(OC)c4)n3)C2)c1 (centres unmarked) [GSK1379765]	96.4
Cn1ccc2ncnc(Oc3ccc(NC(=O)Nc4cccc(C(F)(F)F)c4)c(F)c3)c21	6
CNC(=O)c1ccccc1Nc1nc(Nc2cccc(CS(C)(=O)=O)c2)ncc1C.O=CO [GSK1520489]	92.6
C[C@@H](Oc1cc(-n2cnc3cc(-c4cnn(C)c4)ccc32)sc1C(N)=O)c1ccccc1Cl [GSK580432]	1
COc1cc(Nc2nccc(N3CCC(NC(=O)c4cccc(C#N)c4)C3)n2)cc(OC)c1OC (centres unmarked) [GSK1379751]	0
Cc1ccn2nc(-c3ccc(F)cc3)c(-c3ccncc3)c2c1.Cl [GW457859]	0
CN1CCN(CCNc2nc3cc(Oc4ccc(NC(=O)Nc5cc(C(F)(F)F)ccc5F)cc4)ccc3[nH]2)CC1.Cl.Cl [GW768504]	0
NC(=O)c1ccc(-c2cc3ncnc(SCC(=O)O)c3s2)cc1	0
CC(=O)c1c(-c2ccncc2)[nH]c(-c2ccncc2)c1C [GW493036]	0
O=C(Nc1cccc(C(F)(F)F)c1)c1cccc(Oc2ccc3nccn3n2)c1	22
CC(=O)Nc1nc2cnc(Nc3cc(NC(=O)c4cccc(CC(C)(C)C#N)c4)ccc3C)nc2s1	4
COc1ccc(Nc2nccc(N3CCC(NC(=O)c4cccc(C#N)c4)C3)n2)cc1 (centres unmarked) [GSK1379730]	0
Cl.c1ccc(Oc2ccc(Nc3ccnc4cc(-c5ccc(CN6CCNCC6)o5)ccc34)cc2)nc1 [GW567142]	0
O=C(Nc1ccc(Oc2ccc3nc(NC(=O)C4CC4)cn3n2)c(F)c1)c1cccn(-c2ccccc2)c1=O	0
Cl.Cl.NC[C@H](CC1CCCCC1)NC(=O)c1ccc(-c2ccnc3[nH]ccc23)s1 [GSK1581428]	100
COC(=O)Nc1nc2cc(Oc3ccc(NC(=O)Nc4cc(C(F)(F)F)ccc4Cl)cc3)ccc2[nH]1.Cl [GW697465]	0
CC(C(=O)NC1CCN(c2ccnc(Nc3ccc(F)cc3)n2)C1)c1ccc(Cl)cc1 (centres unmarked) [GSK1379713]	10

Compound	%Inh [%]
O=C(NCC1CC1)c1ccc(-c2cc(C(=O)NC3CC3)ccc2F)cc1 [GW810445]	0
CCN1CCN(CCCC(=O)Nc2n[nH]c3nc(-c4ccc(O)cc4)c(Br)cc23)CC1 [SB-731579]	0
Cc1nnc(-c2ccc3occ(-c4ccc(S(C)=O)cc4)c3n2)o1 (centres unmarked)	0
CC(C)S(=O)(=O)N1CCN(Cc2ccc3c(c2)nc(NC(=O)c2ccsc2)n3C[C@H](O)c2ccccc2)CC1 [GW635815]	27
Cn1ccc2ncnc(Oc3ccc(NC(=O)Nc4cccc(C(F)(F)F)c4)c(Cl)c3)c21	0
Cn1ccc2ncnc(Oc3ccc(NC(=O)Nc4ccnc(C(F)(F)F)c4)c(Cl)c3)c21	3
Cc1cccc2c(-c3ccncc3)c(-c3ccc(F)cc3)nn12.Cl [GW461487]	0
Cc1ccc2c(-c3ccnc(Nc4ccc(C(F)(F)F)cc4)n3)cnn2n1 [GW819776]	1
Cc1n[nH]c2cc(Nc3ccnc(Nc4cccc(CN5CCOCC5)c4)n3)ccc12 [GW682569]	0
CCn1c(-c2nonc2N)nc2cncc(Br)c21 [SB-738004]	0
CN1CCN(CCCNc2nccc(-c3c(-c4ccc(F)cc4)nn4cc(C(N)=O)ccc34)n2)CC1 [GW622475]	0
Nc1nccc(-c2ccc3c(N)n[nH]c3c2)n1 [GSK1034945]	0
Cc1ccc(C(=O)Nc2ccc(Oc3ccc4nc(NC(=O)C5CC5)cn4c3)c(F)c2)c(=O)n1-c1ccccc1	0
Cn1ccc2ncnc(Oc3ccc(NC(=O)Nc4cncc(C(F)(F)F)c4)c(Cl)c3)c21	0
NC(=O)Nc1sc(-c2ccc(F)cc2)cc1C(N)=O [GW789449]	10
Cn1ccc2ncnc(Oc3ccc(NC(=O)Nc4cc(C(C)(C)C)on4)c(Cl)c3)c21	19
COC(=O)c1cccc(NC(=O)NC2CCN(c3ccnc(Nc4cc(OC)c(OC)c(OC)c4)n3)C2)c1 (centres unmarked) [GSK1379767]	0
O=C(Nc1ccccc1)c1cccc(Oc2ccc3nccn3n2)c1	86
